Measurements reported in the supplement of paper PMC6555819.

Tests used:
Test in all cases: PBM binding z-score (relative to random genomic background probes); higher = stronger binding; sequences stand for … in GC…GCGATTGACAGCGTAGAATGAAGG
[1] = system: PPARg:RXRa DBDmut IVT, anti-RXR (DBD mutation: RXRa K156A/R161A, NR concentration 270 nM, RXRa partner concentration 90 nM)
Procedure, shortened: (§1)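 Scanned fluorescence from custom Agilent 4×180K protein-binding microarrays was regression-normalized. Binding z-scores use random background probes as reference. Ligand-free nuclear receptor dimers were incubated on the arrays for 1 h and detected with antibodies against each partner (one per run).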

[2] = system: PPARg:RXRa IVT, anti-PPARg (NR concentration 270 nM, RXRa partner concentration 90 nM)
Procedure, shortened: as §1

[3] = system: PPARg DBDmut:RXRa IVT, anti-PPARg (DBD mutation: PPARg1 K132A/R137A, NR concentration 270 nM, RXRa partner concentration 90 nM)
Procedure, shortened: as §1

[4] = system: PPARg DBDmut IVT, anti-PPARg (DBD mutation: PPARg1 K132A/R137A, NR concentration 270 nM)
Procedure, shortened: as §1

[5] = system: PPARg homodimer (NR concentration 180 nM)
Procedure, shortened: as §1

[6] = system: PXR:RXRa (NR concentration 270 nM, RXRa partner concentration 90 nM)
Procedure, shortened: as §1

[7] = system: PXR homodimer (NR concentration 270 nM)
Procedure, shortened: as §1

[8] = system: RARa:RXR (NR concentration 270 nM, RXRa partner concentration 90 nM)
Procedure, shortened: as §1

[9] = system: RARa homodimer (NR concentration 270 nM)
Procedure, shortened: as §1

[10] = system: RARb:RXRa (NR concentration 270 nM, RXRa partner concentration 90 nM)
Procedure, shortened: as §1

[11] = system: RARb homodimer (NR concentration 270 nM)
Procedure, shortened: as §1

[12] = system: RARg:RXRa (NR concentration 270 nM, RXRa partner concentration 90 nM)
Procedure, shortened: as §1

[13] = system: RARg homodimer (NR concentration 270 nM)
Procedure, shortened: as §1

[14] = system: RXRa DBDmut IVT, anti-RXR (DBD mutation: RXRa K156A/R161A, NR concentration 90 nM)
Procedure, shortened: as §1

[15] = system: RXRa homodimer (NR concentration 180 nM)
Procedure, shortened: as §1

[16] = system: THRa:RXRa (NR concentration 90 nM, RXRa partner concentration 90 nM)
Procedure, shortened: as §1

[17] = system: THRa homodimer (NR concentration 90 nM)
Procedure, shortened: as §1

[18] = system: VDR homodimer (NR concentration 270 nM)
Procedure, shortened: as §1

Row | Sequence | PBM binding z-score [1] | PBM binding z-score [2] | PBM binding z-score [3] | PBM binding z-score [4] | PBM binding z-score [5] | PBM binding z-score [6] | PBM binding z-score [7] | PBM binding z-score [8] | PBM binding z-score [9] | PBM binding z-score [10] | PBM binding z-score [11] | PBM binding z-score [12] | PBM binding z-score [13] | PBM binding z-score [14] | PBM binding z-score [15] | PBM binding z-score [16] | PBM binding z-score [17] | PBM binding z-score [18]
1 | TAGCCTAAGTCATTCAGGGGCCAGTATAGAAAGC | -0.155 | -0.0585 | 0.0399 | 0.2 | 0.00647 | 0.14 | -0.297 | 0.276 | -0.483 | 0.478 | 0.772 | 1.72 | 0.386 | -0.0569 | 0.191 | 0.835 | -0.418 | -0.452
2 | AATACAGGGTCATCGTAGGCCAGAGTACGCACAG | 2.76 | 4.32 | 1.59 | 1.19 | 1.96 | 4.94 | 0.48 | 4.82 | 0.854 | 4.37 | 3.55 | 5.49 | 5.05 | 3.55 | 6.83 | 4.6 | 1.54 | 3.35
3 | TTACCAAGGTGAAAGGTCGCTGATGCACGCCTTG | 2.44 | 5.19 | 0.53 | 0.614 | 1.28 | 3.66 | -0.522 | 5.46 | 0.386 | 3.12 | 2.77 | 4.17 | 2.3 | 0.982 | 5.52 | 3.19 | 0.725 | 0.555
4 | TAGACTAGGTCAGATCGGGCCAGTATACGCTATA | 4.39 | 5.26 | 1.46 | 0.155 | 0.192 | 0.932 | -0.501 | 1.18 | -0.174 | 2.99 | 1.99 | 2.46 | 3.56 | -0.416 | 1.24 | 3.92 | -0.175 | -0.33
5 | TTACCAAGGTGTAAGGTCGTTGATGCACGCCTTG | -0.345 | 1.3 | 0.0676 | -0.033 | 0.125 | 1.1 | 0.267 | 1.38 | -0.417 | 1.09 | 0.961 | 0.528 | 0.368 | 0.411 | 1.35 | 2.49 | 1.59 | 1.62
6 | CGAACCAGGGCATGAGTTGATAGCAAATGCCGAT | 2.9 | 2.29 | -0.69 | 0.106 | 0.228 | -0.0525 | -0.0221 | -0.0885 | -0.263 | 1.02 | 0.207 | 0.644 | 0.753 | 0.293 | 0.492 | 0.518 | -0.382 | 0.429
7 | TCATATAGGTAAATGCAAGGTGAAAGTCCGATCT | 4.1 | 3 | 0.862 | 1.12 | 1.16 | 1.03 | 0.736 | 1.86 | 0.975 | 1.19 | 1.3 | 1.09 | 0.776 | 1.93 | 1.36 | 2.64 | 1.5 | 0.698
8 | CCTACTAGGCCAAAGGTCATTGATTCCAATGCTC | 6.51 | 7.41 | 1.46 | 1.49 | 3.89 | 5.56 | 2.25 | 6.39 | 2.46 | 4.79 | 4.84 | 6.22 | 5.49 | 2.06 | 6.88 | 3.67 | 1.45 | 2.65
